Test results reported in PubChem BioAssay (Tox21).
Inconclusive results are not listed. A call without a number means that no potency is given here. The source made the active and inactive calls. Unless noted, calls follow the shape of the dose curve; as a rule, active = well fitted curve in the direction sought with a large enough effect in the repeat runs; inconclusive = weak or mixed curves; inactive = no such curve, though single readings can be large; an effect the other way counts as inactive or inconclusive.

What was measured:
[1] = molecular target: Acetylcholinesterase (Homo sapiens) (UniProt P22303); experiment: Acetylcholinesterase (AChE) small molecule antagonists: fluorescence cell-based qHTS assay (AID 1347398; calls by dose curve; also: nearly all actives have a fitted effect of over 50% in size; also: potency is read from the fitted curve at half-maximal effect); conditions: Potency: AChE activity
Method in brief: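 Cellular AChE inhibition: SH-SY5Y cells treated with test chemical for 30 min at 37 C, then acetylthiocholine hydrolysis followed over 40 min at room temperature via thiocholine-reactive Thiolite Green fluorescence (490/520 nm).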

[2] = molecular target: Acetylcholinesterase (Homo sapiens) (UniProt P22303); experiment: Acetylcholinesterase (AChE) small molecule antagonists: enzyme-based qHTS assay with human liver microsomes (AID 1347399; calls by dose curve; also: nearly all actives have a fitted effect of over 60% in size; also: potency is read from the fitted curve at half-maximal effect); conditions: Potency: qHTS inhibition
Method in brief: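 Recombinant human AChE (50 mU/mL in the enzyme mix) and human liver microsomes (0.25 mg/mL final) were preincubated with compound and NADPH (0.25 mg/mL final) for 30 min at 37 C. Acetylthiocholine/DTNB was then added; thiocholine was read colorimetrically after 10 min at room temperature.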

[3] = molecular target: Cytochrome P450 2C19 (Homo sapiens) (UniProt P33261); experiment: Cytochrome P450 Family 2 Subfamily C Member 19 (CYP2C19) small molecule antagonists: luciferase reporter qHTS assay (AID 1671197); also: nearly all actives have a fitted effect of over 65% in size; also: potency is read from the fitted curve at half-maximal effect
Method in brief: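 Light output is proportional to CYP2C19 activity: proluciferin substrate is converted to luciferin, then detected by a luciferin detection reagent that also stops the 1 h, 37C NADPH-driven reaction. Ketoconazole serves as positive control.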

[4] = molecular target: Cytochrome P450 2C9 (Homo sapiens) (UniProt P11712); experiment: Cytochrome P450 Family 2 Subfamily C Member 9 (CYP2C9) small molecule antagonists: luciferase reporter qHTS assay (AID 1671198); also: nearly all actives have a fitted effect of over 50% in size; also: potency is read from the fitted curve at half-maximal effect
Method in brief: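 CYP2C9 activity was measured with a P450-Glo proluciferin substrate. Enzyme–substrate mix was held with compound for 10 min at room temperature, then NADPH regeneration solution was added for 1 h at 37C. Luciferin product was read as luminescence.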

[5] = molecular target: Cytochrome P450 1A2 (Homo sapiens) (UniProt P05177); experiment: Cytochrome P450 Family 1 Subfamily A Member 2 (CYP1A2) small molecule antagonists: luciferase reporter qHTS assay (AID 1671199); also: nearly all actives have a fitted effect of over 50% in size; also: potency is read from the fitted curve at half-maximal effect
Method in brief: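 Luminescence readout (relative luminescence units) after luciferin detection reagent, 20 min RT. Preceded by 1 h room-temperature CYP1A2 reaction with NADPH regeneration solution following 10 min compound preincubation with enzyme and proluciferin substrate. Furafylline positive control.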

[6] = molecular target: Voltage-gated inwardly rectifying potassium channel KCNH2 (Homo sapiens) (UniProt Q12809); experiment: Human Ether-a-go-go-Related Gene (hERG) channel small molecule antagonists: fluorescence cell-based qHTS assay (AID 1671200);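 also: hERG-expressing U2OS cells given a thallium stimulus after FluxOR II dye loading; series mostly up to about 77 µM; nearly all actives have a fitted effect of over 50% in size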
Method in brief: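 Quantitative HTS in hERG-U2OS cells: thallium entry through the channel reports activity, read as continuous 480/540 nm fluorescence over 2 min after stimulus addition.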

[7] = molecular target: Cytochrome P450 3A4 (Homo sapiens) (UniProt P08684); experiment: Cytochrome P450 Family 3 Subfamily A Member 4 (CYP3A4) small molecule antagonists: luciferase reporter qHTS assay (AID 1671201); also: nearly all actives have a fitted effect of over 50% in size; also: potency is read from the fitted curve at half-maximal effect
Method in brief: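 Inhibition of CYP3A4 is measured as loss of light: the enzyme converts a proluciferin substrate to luciferin, detected luminescently. Reaction ran 1 h at room temperature with NADPH regeneration after a 10 min compound preincubation.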

Sequence of Cytochrome P450 1A2 (Homo sapiens) (P05177 whole entry, looked up): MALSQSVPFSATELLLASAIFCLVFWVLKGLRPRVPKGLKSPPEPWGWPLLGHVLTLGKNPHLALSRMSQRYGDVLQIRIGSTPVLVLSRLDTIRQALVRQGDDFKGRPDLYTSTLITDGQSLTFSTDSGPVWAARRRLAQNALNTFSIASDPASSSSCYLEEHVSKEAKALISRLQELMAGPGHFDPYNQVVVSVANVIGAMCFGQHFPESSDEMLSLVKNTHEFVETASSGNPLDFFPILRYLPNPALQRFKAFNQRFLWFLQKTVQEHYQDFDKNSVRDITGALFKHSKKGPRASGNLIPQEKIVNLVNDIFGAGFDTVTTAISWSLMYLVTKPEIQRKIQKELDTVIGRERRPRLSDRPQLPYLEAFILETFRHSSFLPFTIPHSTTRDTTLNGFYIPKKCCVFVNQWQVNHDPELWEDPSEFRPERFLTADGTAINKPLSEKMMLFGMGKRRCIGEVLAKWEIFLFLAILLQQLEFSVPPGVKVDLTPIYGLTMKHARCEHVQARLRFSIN
Sequence of Cytochrome P450 3A4 (Homo sapiens) (P08684 whole entry, looked up): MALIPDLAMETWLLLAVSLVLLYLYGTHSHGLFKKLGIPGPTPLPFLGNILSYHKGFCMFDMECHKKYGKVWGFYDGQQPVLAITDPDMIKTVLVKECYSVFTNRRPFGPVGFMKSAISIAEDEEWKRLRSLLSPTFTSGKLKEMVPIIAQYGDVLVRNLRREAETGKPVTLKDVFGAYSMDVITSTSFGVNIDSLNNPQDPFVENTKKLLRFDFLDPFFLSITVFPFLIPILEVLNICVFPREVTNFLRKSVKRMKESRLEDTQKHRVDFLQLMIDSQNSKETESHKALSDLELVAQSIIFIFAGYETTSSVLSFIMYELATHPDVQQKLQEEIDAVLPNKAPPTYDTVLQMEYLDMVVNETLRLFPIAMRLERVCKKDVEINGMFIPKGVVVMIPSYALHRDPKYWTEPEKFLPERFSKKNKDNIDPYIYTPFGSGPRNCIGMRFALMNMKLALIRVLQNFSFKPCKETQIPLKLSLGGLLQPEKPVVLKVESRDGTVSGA
Sequence of Cytochrome P450 2C9 (Homo sapiens) (P11712 whole entry, looked up): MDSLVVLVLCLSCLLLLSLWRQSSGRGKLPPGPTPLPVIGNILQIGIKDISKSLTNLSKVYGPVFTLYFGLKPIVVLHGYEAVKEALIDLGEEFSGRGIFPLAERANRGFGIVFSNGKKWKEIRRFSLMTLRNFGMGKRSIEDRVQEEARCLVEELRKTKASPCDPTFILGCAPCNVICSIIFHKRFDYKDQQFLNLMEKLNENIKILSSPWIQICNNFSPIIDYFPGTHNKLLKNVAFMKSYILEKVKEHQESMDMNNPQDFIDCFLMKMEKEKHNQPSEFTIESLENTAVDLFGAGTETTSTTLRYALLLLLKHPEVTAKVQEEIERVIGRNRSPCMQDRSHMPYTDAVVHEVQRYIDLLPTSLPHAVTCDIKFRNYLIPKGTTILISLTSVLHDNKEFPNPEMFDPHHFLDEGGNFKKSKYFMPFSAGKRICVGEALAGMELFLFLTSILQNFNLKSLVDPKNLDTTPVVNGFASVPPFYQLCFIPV
Sequence of Voltage-gated inwardly rectifying potassium channel KCNH2 (Homo sapiens) (Q12809 whole entry, looked up): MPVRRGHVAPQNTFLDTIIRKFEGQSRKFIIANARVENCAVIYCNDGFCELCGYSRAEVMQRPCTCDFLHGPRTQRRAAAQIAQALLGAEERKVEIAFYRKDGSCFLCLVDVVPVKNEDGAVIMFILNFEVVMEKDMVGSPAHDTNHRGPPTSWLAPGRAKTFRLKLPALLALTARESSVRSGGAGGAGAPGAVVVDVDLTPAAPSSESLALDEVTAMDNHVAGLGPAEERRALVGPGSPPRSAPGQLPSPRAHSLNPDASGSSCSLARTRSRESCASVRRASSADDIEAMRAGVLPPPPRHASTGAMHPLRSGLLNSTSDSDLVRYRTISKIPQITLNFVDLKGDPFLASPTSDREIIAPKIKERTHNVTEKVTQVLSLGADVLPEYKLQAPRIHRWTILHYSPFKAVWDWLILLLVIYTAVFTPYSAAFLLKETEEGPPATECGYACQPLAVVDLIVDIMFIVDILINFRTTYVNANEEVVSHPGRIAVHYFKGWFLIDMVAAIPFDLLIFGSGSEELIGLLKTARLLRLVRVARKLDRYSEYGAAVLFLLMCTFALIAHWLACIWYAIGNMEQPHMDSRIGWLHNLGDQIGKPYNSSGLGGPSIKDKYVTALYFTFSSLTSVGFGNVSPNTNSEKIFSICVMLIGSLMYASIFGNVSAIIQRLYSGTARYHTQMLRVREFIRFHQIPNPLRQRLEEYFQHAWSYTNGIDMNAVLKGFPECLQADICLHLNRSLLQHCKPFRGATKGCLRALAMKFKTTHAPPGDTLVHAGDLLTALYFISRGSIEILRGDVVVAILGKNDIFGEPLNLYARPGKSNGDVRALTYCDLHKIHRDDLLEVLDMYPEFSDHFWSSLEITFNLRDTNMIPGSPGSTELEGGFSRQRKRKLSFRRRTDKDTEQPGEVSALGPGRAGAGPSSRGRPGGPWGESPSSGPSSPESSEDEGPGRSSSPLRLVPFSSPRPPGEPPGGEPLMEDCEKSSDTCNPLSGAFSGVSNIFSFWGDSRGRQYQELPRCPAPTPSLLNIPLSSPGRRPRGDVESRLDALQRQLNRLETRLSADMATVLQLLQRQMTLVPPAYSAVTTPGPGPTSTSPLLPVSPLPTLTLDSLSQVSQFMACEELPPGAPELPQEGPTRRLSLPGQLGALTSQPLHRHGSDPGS
Sequence of Acetylcholinesterase (Homo sapiens) (P22303 whole entry, looked up): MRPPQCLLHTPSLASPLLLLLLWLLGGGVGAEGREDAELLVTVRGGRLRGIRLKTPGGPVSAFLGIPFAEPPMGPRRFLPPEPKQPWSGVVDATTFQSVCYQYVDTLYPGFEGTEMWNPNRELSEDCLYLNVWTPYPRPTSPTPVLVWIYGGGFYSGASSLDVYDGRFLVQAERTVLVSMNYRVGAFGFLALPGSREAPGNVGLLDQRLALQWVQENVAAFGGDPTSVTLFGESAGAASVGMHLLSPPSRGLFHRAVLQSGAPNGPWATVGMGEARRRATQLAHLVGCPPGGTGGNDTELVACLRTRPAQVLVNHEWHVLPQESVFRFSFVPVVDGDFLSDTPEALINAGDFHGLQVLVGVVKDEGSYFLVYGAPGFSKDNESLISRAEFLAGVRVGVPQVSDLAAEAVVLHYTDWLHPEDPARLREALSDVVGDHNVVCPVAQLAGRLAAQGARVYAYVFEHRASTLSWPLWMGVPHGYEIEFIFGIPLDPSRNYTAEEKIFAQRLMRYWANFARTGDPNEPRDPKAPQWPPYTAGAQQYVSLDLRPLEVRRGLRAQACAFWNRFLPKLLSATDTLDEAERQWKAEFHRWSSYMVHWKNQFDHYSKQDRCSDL
Sequence of Cytochrome P450 2C19 (Homo sapiens) (P33261 whole entry, looked up): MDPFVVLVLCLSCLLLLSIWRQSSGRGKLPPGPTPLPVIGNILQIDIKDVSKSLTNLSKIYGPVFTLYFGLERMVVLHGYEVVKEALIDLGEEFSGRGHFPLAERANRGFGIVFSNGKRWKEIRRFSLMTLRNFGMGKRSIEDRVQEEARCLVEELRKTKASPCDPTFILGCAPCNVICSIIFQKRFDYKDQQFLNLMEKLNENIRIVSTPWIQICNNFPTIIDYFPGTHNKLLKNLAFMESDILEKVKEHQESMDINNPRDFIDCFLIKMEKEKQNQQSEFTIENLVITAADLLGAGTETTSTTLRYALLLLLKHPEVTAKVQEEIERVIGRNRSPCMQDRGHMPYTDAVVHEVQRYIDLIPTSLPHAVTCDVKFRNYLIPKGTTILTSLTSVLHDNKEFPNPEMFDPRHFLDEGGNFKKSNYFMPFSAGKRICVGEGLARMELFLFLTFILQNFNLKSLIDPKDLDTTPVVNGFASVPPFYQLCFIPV

Row | Compound | Potency [1] | Potency [2] | Potency [3] | Potency [4] | Potency [5] | Potency [6] | Potency [7]
1 | CCC(C)Br (centres undefined) | inactive | inactive | inactive | inactive | inactive | inactive | inactive
2 | CC(C)c1c(CN(C)C(C)Cc2ccccc2)n(C)n(-c2ccccc2)c1=O (centres undefined) | inactive | inactive | 6.92 µM (active) | 4.36 µM (active) | – | inactive | 1.74 µM (active)
3 | Nc1ccc(N=Nc2ccccc2)cc1 | inactive | inactive | 12.6 µM (active) | 12.6 µM (active) | 4.61 µM (active) | inactive | –
4 | C[C@]12Cc3cn[nH]c3C[C@@H]1CC[C@@H]1[C@@H]2CC[C@@]2(C)[C@H]1CC[C@]2(C)O | inactive | inactive | – | 0.977 µM (active) | inactive | inactive | –
5 | CCC[CH2][Sn]([CH2]CCC)([O]C(C)=O)[O]C(C)=O | inactive | inactive | inactive | inactive | inactive | inactive | inactive
6 | CSC1=N[C@@](C)(c2ccccc2)C(=O)N1Nc1ccccc1 | inactive | inactive | 1.12 µM (active) | 35.6 µM (active) | – | inactive | 31.7 µM (active)
7 | CCOC(=O)CCN(SN(C)C(=O)Oc1cccc2c1OC(C)(C)C2)C(C)C | 100 nM (active) | 796 nM (active) | 17.8 µM (active) | 12.6 µM (active) | 22.4 µM (active) | – | 10 µM (active)
8 | CNC(=O)CSP(=O)(OC)OC | inactive | inactive | – | – | – | inactive | inactive
9 | CO/N=C(\C(=O)OC)c1ccccc1CO/N=C(\C)c1cccc(C(F)(F)F)c1 | inactive | inactive | 3.56 µM (active) | – | 17.8 µM (active) | inactive | –
10 | CNN | inactive | inactive | inactive | inactive | inactive | inactive | inactive
11 | O=C(O)CCCCCCNC1c2ccccc2CCc2ccccc21 | inactive | inactive | inactive | inactive | inactive | inactive | inactive
12 | [C-]1=CC=CC1.[Cl][Zr+2][Cl].c1cc[cH-]c1 | – | – | – | – | – | inactive | –
13 | CCCCn1cc[n+](C)c1.[Cl][Fe-]([Cl])([Cl])[Cl] | – | – | – | – | – | inactive | –
14 | CCCCn1cc[n+](C)c1 (tested in a mixture with another compound) | – | – | – | – | – | inactive | –
